According to PubChem BioAssay (EPA / NIEHS):
Results filed as inconclusive are left out. Activity calls are given as the source filed them. The calls were made as follows: active = hit-call score of the fitted dose curve at least 0.9, where 1 is the maximum; inconclusive = response in the unintended direction; inactive = score below 0.9.

Tests used:
[1] = molecular target: Protein deacetylase HDAC6 (Homo sapiens) (UniProt Q9UBN7); test: NVS_ENZ_hHDAC6: NovaScreen (NVS) Enzymatic Assay for human Histone Deacetylase 6 (HDAC6) (AID 2283164)
Method: (§1) NVS_ENZ_hHDAC6 is a biochemical, single-readout assay that uses extracted gene-proteins in a cell-free assay. Measurements were taken 1 hour after chemical dosing in a 384-well plate.NVS_ENZ_hHDAC6 is one of one assay component(s) measured or calculated from the NVS_ENZ_hHDAC6 assay. It is designed to make measurements of enzyme activity, a form of enzyme reporter, as detected with fluorescence intensity signals by Fluorescence and electrophoretic mobility shift technology.Data from the assay component NVS_ENZ_hHDAC6 was analyzed into 1 assay endpoint. This assay endpoint, NVS_ENZ_hHDAC6, was analyzed in the positive analysis fitting direction relative to DMSO as the negative control and baseline of activity. Using a type of enzyme reporter, loss-of-signal activity can be used to understand changes in the enzymatic activity as they relate to the gene HDAC6. Furthermore, this assay endpoint can be referred to as a primary readout, because this assay has produced multiple assay endpoints where this one serves a enzymatic activity function. To generalize the intended target to other relatable targets, this assay endpoint is annotated to the hydrolase intended target family, where the subfamily is histone deacetylase. […]

[2] = molecular target: human IkappaB Kinase alpha (IKKa), CHUK (gene 1147) (UniProt O15111); test: NVS_ENZ_hIKKa: NovaScreen (NVS) Enzymatic Assay for human IkappaB Kinase alpha (IKKa) (AID 2283167)
Outline: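 Compounds first run in duplicate at 25 uM, those meeting threshold (e.g. 30% inhibition) retested to maximum 50 uM. Enzyme activity of recombinant IKKa measured by fluorescence with electrophoretic mobility shift separation, 1 hour post-dosing, DMSO baseline.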

[3] = molecular target: human Insulin Receptor (InsR), INSR (gene 3643) (UniProt P06213); test: NVS_ENZ_hInsR: NovaScreen (NVS) Enzymatic Assay for human Insulin Receptor (InsR) (AID 2283168)
Outline: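 Cell-free enzyme assay read 1 h post-dose by fluorescence after substrate/product mobility-shift separation. Duplicate 25 uM primary screen, then singleton concentration-response up to 50 uM for compounds passing threshold; loss of signal vs DMSO.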

[4] = molecular target: human Janus Kinase 2 (Jak2), JAK2 (gene 3717) (UniProt O60674); test: NVS_ENZ_hJak2: NovaScreen (NVS) Enzymatic Assay for human Janus Kinase 2 (Jak2) (AID 2283169)
Outline: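 Single-point duplicate screen at 25 uM, with hits run in concentration series to a 50 uM top dose. Substrate-product separation by mobility shift with fluorescence detection, 1 h post-dosing; DMSO baseline.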

[5] = molecular target: human c-Jun N-terminal Kinases (JNK2), MAPK9 (gene 5601) (UniProt P45984); test: NVS_ENZ_hJNK2: NovaScreen (NVS) Enzymatic Assay for human c-Jun N-terminal Kinases (JNK2) (AID 2283171)
Method: as §1, with “NVS_ENZ_hJNK2” for “NVS_ENZ_hHDAC6”, “plate.NVS_ENZ_hJNK2” for “plate.NVS_ENZ_hHDAC6”, “NVS_ENZ_hJNK2,” for “NVS_ENZ_hHDAC6,”, “MAPK9.” for “HDAC6.”, “kinase” for “hydrolase”, “serine/threonine kinase.” for “histone deacetylase.”

Chain of human Insulin Receptor (InsR), INSR (gene 3643) (P06213 whole entry, looked up): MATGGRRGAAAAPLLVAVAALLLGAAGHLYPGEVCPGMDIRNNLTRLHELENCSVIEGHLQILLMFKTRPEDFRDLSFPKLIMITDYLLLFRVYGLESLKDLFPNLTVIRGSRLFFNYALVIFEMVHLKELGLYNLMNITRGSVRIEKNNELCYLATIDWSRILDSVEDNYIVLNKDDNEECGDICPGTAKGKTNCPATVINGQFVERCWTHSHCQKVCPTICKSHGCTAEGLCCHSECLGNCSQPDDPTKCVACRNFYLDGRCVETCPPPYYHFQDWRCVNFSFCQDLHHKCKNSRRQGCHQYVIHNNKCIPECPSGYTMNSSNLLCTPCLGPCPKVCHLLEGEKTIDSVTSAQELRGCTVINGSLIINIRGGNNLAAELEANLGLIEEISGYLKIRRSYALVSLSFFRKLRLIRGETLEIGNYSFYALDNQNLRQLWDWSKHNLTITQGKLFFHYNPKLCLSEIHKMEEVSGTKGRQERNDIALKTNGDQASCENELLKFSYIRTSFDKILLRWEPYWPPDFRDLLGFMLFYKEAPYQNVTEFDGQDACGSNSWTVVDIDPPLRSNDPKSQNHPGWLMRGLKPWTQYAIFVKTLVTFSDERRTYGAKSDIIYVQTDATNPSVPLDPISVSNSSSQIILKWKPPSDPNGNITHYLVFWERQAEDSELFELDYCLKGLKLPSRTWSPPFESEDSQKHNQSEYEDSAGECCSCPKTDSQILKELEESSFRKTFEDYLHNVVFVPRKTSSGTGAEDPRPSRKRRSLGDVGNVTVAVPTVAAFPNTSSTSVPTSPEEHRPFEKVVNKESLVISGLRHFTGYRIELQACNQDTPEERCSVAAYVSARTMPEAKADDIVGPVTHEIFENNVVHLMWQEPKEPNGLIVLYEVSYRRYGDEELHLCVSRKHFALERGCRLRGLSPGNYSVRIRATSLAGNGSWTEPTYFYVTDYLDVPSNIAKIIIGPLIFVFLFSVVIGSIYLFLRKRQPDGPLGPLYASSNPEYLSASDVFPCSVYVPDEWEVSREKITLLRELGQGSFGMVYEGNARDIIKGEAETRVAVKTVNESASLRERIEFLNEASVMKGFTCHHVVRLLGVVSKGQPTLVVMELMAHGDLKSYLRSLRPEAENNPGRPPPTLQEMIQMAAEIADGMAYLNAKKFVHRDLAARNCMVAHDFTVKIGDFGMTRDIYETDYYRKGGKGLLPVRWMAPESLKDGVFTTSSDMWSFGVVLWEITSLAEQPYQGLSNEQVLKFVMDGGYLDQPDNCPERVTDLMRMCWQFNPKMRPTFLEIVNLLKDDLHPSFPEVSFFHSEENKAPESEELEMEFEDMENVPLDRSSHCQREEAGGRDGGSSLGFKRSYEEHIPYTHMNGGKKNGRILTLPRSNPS
Chain of human IkappaB Kinase alpha (IKKa), CHUK (gene 1147) (O15111 whole entry, looked up): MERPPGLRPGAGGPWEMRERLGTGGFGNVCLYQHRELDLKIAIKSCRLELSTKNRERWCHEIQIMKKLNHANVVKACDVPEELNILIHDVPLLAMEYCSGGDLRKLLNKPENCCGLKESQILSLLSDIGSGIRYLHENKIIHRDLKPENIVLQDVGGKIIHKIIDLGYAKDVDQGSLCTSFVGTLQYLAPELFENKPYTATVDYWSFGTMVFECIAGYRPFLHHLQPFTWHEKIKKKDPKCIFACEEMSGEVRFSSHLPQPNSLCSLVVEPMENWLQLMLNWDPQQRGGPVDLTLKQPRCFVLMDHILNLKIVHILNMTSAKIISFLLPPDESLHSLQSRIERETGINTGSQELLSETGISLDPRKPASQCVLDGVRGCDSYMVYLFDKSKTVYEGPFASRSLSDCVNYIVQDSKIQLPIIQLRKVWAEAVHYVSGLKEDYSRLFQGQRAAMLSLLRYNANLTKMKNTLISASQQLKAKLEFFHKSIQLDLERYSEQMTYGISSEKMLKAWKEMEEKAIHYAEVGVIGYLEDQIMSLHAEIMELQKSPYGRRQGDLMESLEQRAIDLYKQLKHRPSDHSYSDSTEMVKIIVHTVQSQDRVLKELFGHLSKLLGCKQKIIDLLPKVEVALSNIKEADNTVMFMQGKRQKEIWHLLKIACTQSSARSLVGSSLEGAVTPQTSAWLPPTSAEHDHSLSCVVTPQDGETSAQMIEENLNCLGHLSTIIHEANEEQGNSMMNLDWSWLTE
Chain of Protein deacetylase HDAC6 (Homo sapiens) (Q9UBN7 whole entry, looked up): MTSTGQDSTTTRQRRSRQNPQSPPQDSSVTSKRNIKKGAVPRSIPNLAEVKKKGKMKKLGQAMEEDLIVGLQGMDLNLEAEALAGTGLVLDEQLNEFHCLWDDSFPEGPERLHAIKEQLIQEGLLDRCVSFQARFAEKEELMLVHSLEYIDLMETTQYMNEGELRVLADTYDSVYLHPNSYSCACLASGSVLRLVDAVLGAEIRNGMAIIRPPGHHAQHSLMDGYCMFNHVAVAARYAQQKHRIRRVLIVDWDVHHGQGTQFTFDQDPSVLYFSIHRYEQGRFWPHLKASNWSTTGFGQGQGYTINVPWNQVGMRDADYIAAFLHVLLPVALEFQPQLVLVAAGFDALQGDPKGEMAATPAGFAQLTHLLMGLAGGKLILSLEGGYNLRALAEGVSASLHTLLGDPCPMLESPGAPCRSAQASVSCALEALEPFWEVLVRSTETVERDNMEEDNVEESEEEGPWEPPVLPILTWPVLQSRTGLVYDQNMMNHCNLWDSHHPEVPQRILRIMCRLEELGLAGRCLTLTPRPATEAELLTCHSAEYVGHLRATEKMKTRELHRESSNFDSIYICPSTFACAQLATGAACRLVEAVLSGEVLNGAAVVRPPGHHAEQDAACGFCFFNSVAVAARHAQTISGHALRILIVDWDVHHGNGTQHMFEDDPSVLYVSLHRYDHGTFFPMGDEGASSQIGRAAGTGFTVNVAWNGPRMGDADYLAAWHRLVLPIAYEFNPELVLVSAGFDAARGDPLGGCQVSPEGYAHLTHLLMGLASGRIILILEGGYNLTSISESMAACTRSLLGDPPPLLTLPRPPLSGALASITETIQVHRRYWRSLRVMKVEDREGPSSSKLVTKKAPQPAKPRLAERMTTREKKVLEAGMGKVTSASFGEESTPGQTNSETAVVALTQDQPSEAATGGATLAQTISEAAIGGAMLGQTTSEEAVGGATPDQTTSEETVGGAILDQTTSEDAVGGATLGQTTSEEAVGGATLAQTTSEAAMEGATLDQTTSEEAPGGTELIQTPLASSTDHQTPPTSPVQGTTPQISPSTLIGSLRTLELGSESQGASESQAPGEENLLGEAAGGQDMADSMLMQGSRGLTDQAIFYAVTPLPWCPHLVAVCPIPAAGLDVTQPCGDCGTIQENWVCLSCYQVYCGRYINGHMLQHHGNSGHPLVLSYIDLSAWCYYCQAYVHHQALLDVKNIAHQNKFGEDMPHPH
Chain of human c-Jun N-terminal Kinases (JNK2), MAPK9 (gene 5601) (P45984 whole entry, looked up): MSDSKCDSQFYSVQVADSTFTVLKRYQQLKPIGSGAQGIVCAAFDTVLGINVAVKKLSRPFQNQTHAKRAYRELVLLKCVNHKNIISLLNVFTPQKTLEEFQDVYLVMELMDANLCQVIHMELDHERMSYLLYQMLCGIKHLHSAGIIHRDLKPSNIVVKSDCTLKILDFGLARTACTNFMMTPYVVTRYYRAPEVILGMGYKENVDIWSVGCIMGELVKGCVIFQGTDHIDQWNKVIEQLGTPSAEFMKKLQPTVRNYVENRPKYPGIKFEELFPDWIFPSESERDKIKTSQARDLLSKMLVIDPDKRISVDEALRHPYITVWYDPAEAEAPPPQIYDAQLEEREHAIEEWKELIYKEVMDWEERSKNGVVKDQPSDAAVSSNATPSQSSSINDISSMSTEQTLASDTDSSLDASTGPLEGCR
Chain of human Janus Kinase 2 (Jak2), JAK2 (gene 3717) (O60674 whole entry, looked up): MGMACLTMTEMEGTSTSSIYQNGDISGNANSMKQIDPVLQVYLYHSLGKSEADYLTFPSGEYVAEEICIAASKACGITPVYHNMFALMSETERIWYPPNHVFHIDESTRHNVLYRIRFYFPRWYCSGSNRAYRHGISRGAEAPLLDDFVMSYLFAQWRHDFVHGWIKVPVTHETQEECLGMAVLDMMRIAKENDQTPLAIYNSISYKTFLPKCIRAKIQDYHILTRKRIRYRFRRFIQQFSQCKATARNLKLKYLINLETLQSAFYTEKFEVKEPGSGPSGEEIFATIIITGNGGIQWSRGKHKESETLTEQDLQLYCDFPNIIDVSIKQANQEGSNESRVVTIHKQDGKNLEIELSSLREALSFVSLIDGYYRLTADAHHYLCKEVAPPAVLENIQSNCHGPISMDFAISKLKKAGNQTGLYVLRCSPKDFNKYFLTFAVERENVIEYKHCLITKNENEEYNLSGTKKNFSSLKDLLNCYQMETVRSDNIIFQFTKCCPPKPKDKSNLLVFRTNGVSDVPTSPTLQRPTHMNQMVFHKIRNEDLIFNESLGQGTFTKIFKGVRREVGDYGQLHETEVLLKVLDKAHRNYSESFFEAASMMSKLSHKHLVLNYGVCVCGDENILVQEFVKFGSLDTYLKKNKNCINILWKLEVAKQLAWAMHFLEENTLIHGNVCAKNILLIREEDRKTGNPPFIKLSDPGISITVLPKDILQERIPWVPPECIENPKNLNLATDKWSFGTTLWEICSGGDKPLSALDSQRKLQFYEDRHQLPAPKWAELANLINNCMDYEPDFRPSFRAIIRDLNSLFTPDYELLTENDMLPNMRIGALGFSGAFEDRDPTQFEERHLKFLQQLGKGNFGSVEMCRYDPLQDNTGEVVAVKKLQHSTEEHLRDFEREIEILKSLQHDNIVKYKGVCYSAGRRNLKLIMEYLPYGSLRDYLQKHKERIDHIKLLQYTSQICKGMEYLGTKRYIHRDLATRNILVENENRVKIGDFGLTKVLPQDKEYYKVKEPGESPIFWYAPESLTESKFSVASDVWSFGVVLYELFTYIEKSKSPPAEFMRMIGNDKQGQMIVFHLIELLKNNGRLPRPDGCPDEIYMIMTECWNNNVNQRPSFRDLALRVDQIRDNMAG

With `c1ccc(NNc2ccccc2)cc1` the outcome [1] was “inactive”.

In the case of `CCN(CC)N=O`, the outcome [1] is reported as “inactive” and the outcome [2] is reported as “inactive”.

In the case of `ClCCOCCCl`, the outcome [2] is reported as “inactive”.

`c1ccc2c(c1)-c1cccc3cccc-2c13` was tested, and the outcome [3] was “inactive”.

With `CCCCCCCCCCCCCN1CC(C)OC(C)C1` (stereo not drawn) the outcome [3] was “inactive”.

For `COc1cc(C=O)cc2c1[C@H](COC(N)=O)[C@]1(OC(C)=O)ON2C[C@H]2[C@@H]1N2C(C)=O`, the AC50 [4] was 6.08 nM (active).

With `CCNS(=O)(=O)C(F)(F)C(F)(F)C(F)(F)C(F)(F)C(F)(F)C(F)(F)C(F)(F)C(F)(F)F` the outcome [5] was “inactive”.
